A short description of assay [1]: SK-BR-3 cell growth inhibitors, pilot screen, 24 h, human (AID 572;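 active = viability at or below 10% of carrier control in both of two separate runs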;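 also: compound exposure lasted between 18 and 24 h rather than exactly 24 h; 100% = carrier-treated control wells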). Conditions: SK-BR-3 viability, CellTiter-Glo luminescence, at 10 µM, stronger effect = lower value.
Assay [2] in a line: HUVEC growth inhibition – cell-based, human, primary screen (AID 575;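 active = viability at or below 30% in both replicate assays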;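 also: 100% = median of untreated cell wells with 0.1% DMSO on each plate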). Conditions: HUVEC proliferation, CellTiter-Glo luminescence, 72 h; at 10 µM; stronger effect = lower value. On the technique in general: Cellular ATP, detected with luciferase, serves as a proxy for viable cell number.
Assay [3] is described as follows: growth inhibitors of H69AR lung tumor, primary screen, human, duplicate replicates (AID 580;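 active = viability at or under a set limit in both replicates, limit being median viability minus 3 SD, cut at about 48% in these data, passing the limit was not always enough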;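 also: 100% = mean luminescence of untreated wells and 0% = no signal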). The note with it: H69AR lung tumor cells viability, ATP luminescence, 72 h; at 10 µM; stronger effect = lower value.
The nature of assay [4]: reversal of MRP1-mediated doxorubicin resistance, pilot screen, H69AR cells, doxorubicin co-treatment (AID 601;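 active = viability loss from added drug above about 55%, and viability with drug at most 40%, in both replicates, limit read from the data, passing the limit was not always enough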). Conditions: CellTiter-Glo, 72 h, at 10 µM; for differential viability (reversal): stronger effect = higher value.
Assay [5] in a line: 384-well plate pilot, post-Golgi transport modulator project, inhibition of yeast transport mutant growth (AID 636; in the data active = inhibition above about 31%). Conditions: absorbance 615 nm, about 18 h, stronger effect = higher value.
Assay [6] in a line: growth suppression of yeast trafficking mutant, preliminary HTS, modulators of trafficking downstream of Golgi apparatus project, 1536-format plate, OD 615 nm (AID 637; in the data active = inhibition above about 30%). Conditions: yeast transport mutant growth, absorbance 615 nm, 18 h; stronger effect = higher value.
Assay [7] is described as follows: OD615 S. cerevisiae growth inhibition, permissive medium, pilot counter-assay, permissive growth control for S. cerevisiae lifespan shortening project (AID 705). The note with it: OD615, 24 h, at 10 µM, stronger effect = higher value.
A short description of assay [8]: Restrictive medium S. cerevisiae growth inhibition, OD615, pilot screen of yeast lifespan reduction project, restrictive growth control (AID 706;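 active = growth inhibition above a set limit, 3 SD over mean compound inhibition, in both replicates, cut at about 43% in these data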;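 also: modified DeaD lifespan yeast strain shifted to restrictive glucose medium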). Conditions: OD615, 48 h, at 10 µM, stronger effect = higher value.
The nature of assay [9]: viability gain of MRP-1-high H69AR cells under doxorubicin, pilot screen, MRP-1 activator project, CellTiter-Glo, duplicate (AID 807;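 active = viability increase at or above a cutoff of the median across tested compounds plus 3 SD, cut at about 8.5% in these data, passing the limit was not always enough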;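 also: compound pretreatment 18-22 h then 72 h combined with doxorubicin; 0% = doxorubicin alone and 100% = vehicle without doxorubicin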). Conditions: H69AR viability with doxorubicin, CellTiter-Glo luminescence; at 10 µM; stronger effect = higher value.
The nature of assay [10]: growth suppression of beta-catenin knockout HCT116, pilot screen, human colon tumor cells (AID 823;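 active = cell viability at or below a set limit in both duplicate runs, the limit being the all-compound median minus 4 SD, cut at about 23% in these data, passing the limit was not always enough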;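 also: 0% = wells killed by 20 µM Hyamine and 100% = untreated DMSO cell wells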). The note with it: CellTiter-Glo, 60 h, at 10 µM, stronger effect = lower value.
The nature of assay [11]: inhibitors of the yeast RAM network, pilot screen, dse1pr::URA3 reporter, 5-FOA selection (AID 869;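 active = inhibition over a set limit, the all-compound mean plus 3 SD, in both replicate runs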;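 also: 0% = DMSO wells with no growth and 100% = 10 µM 1-NA-PP1 with full growth; RAM network block rescues cells from 5-FOA so hits raise OD615 growth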). The note with it: S. cerevisiae dse1pr::URA3 5-FOA growth, OD615, 2 d; at 10 µM; stronger effect = higher value; strain carries analog-sensitive mutant Cbk1 kinase.
The nature of assay [12]: RAM signaling pathway blockade in yeast – S. cerevisiae, Pdr1DBD-CYC8 efflux-inhibited sensitized strain, primary screen (AID 1298;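 active = RAM network inhibition above 8.4% in each of two replicates, 3 SD over the compound average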;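 also: 0% = DMSO untreated cells without growth and 100% = 10 µM 1-NA-PP1 full growth; higher means more yeast growth rescued from 5-FOA killing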). Conditions: S. cerevisiae cbk1-as DSE1-URA3 strain, 5-FOA growth OD615, 2 d; at 50 µM; stronger effect = higher value.
The nature of assay [13]: growth suppression of PTEN-deleted HCT116, pilot screen, cell-based, HCT116 clonal line, CellTiter-Glo (AID 824;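 active = viability at or below 27.92% in each of two runs, the all-compound median minus 4 SD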;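 also: 0% = 20 µM Hyamine control and 100% = vehicle cell control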). The note with it: 60 h, at 10 µM, stronger effect = lower value.
Setting [14] is: H69AR cells + 2 uM doxorubicin, measured here: viability with 2 uM doxorubicin, stronger effect = lower value.
[15] abbreviates: H69AR cells, compound alone cytotoxicity.

This note sets out measurements from PubChem BioAssay.

Results filed as inconclusive are left out. Active and inactive are the calls of the source.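 The calls were made as follows, unless noted: active = growth inhibition above 25% in both replicates, a cutoff set 3 SD above the mean; inconclusive = above 25% in only one replicate; inactive = the rest.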

A word on the viability: it is a read-out of living cells in per cent, often relative to untreated cells. Usually inhibition stands for the drop in the measured response relative to a control, in per cent. Consider `COc1ccc(OCCCC(=O)Nc2nncs2)cc1`, for which the viability in [1] is 97% (inactive); in [2] it was 101% (inactive); in assay [3] it was 89.6% (inactive); in assay [4] (setting [14]) it was 83.1%; in assay [4] (setting [15]) it was 89.6%; in assay [10], 94.5% (inactive). Besides, the differential viability (reversal) in assay [4] (H69AR cells + 2 uM doxorubicin) was 6.49% (inactive). In addition, the results for the inhibition in [5], in [6] and in [11] were -5.27% (inactive), -2.73% (inactive) and 2.95% (inactive), respectively. Besides, the results for the growth inhibition in [7] and in assay [8] were -11.5% (inactive) and -0.545% (inactive), respectively. The viability increase in assay [9] is -0.07% (inactive). For the same compound, the RAM network inhibition in [12] was 4.52% (inactive).

Take `CSC1=N/C(=C\C=C\c2cccs2)C(=O)S1`: the viability in assay [1] was 95% (inactive); in assay [2], 79.5% (inactive); in assay [4] (setting [14]) it was 67%; in [4] (setting [15]), 51.4%; in assay [10], 95% (inactive); in [13], 99.1% (inactive). Further, the differential viability (reversal) in assay [4] (H69AR cells + 2 uM doxorubicin) is -15.6% (inactive). Besides, the inhibition in [5] was -1.15% (inactive); in assay [6], -6.17% (inactive); in [11] it was 1.66% (inactive). Besides, the growth inhibition in [7] was -8% (inactive); in assay [8] it was 0.455% (inactive). Also, the viability increase in assay [9] is -3.44% (inactive). Further, the RAM network inhibition in [12] is 6.92% (inactive).

`COc1ccc(NC(=O)CC2CCCCC2)cc1OC`: the viability in [1] is 96% (inactive); in assay [2], 94.6% (inactive); in assay [3], 103% (inactive); in assay [4] (setting [14]) it was 90.2%; in assay [4] (setting [15]), 103%; in [10], 96.3% (inactive). For the same compound, the viability in assay [13] is 93.4% (inactive). Also, in assay [4] (H69AR cells + 2 uM doxorubicin), the differential viability (reversal) was 12.8% (inactive). The inhibition in [5] was -6% (inactive); in assay [6], -1.09% (inactive); in assay [11] it was 2.6% (inactive). Moreover, the figures for the growth inhibition in assay [7] and in [8] were -9.11% (inactive) and -10.4% (inactive), respectively. Also, in [9], the viability increase is -0.97% (inactive). Besides, the RAM network inhibition in [12] was 6.64% (inactive).

As for `O=C(CCNS(=O)(=O)c1cccs1)Nc1ccccc1F`, the viability in assay [1] was 81% (inactive); in assay [2], 121% (inactive); in [3] it was 108% (inactive); in [4] (setting [14]), 99.2%; in assay [4] (setting [15]), 108%; in [10] it was 90.8% (inactive). Moreover, the viability in assay [13] is 92.8% (inactive). Besides, the differential viability (reversal) in assay [4] (H69AR cells + 2 uM doxorubicin) is 8.57% (inactive). For the same compound, the results for the inhibition in [5], in assay [6] and in [11] were -6.49% (inactive), 0.55% (inactive) and 0.805% (inactive), respectively. Besides, the growth inhibition in [7] was -26.3% (inactive); in assay [8] it was -12.8% (inactive). Further, the viability increase in [9] is -0.31% (inactive). Besides, the RAM network inhibition in assay [12] is 2.55% (inactive).

For the compound `CC12CN3CCN(CC(C3)C1(O)CN1CCCCC1)C2` (configuration not stated), the viability in assay [1] is 119% (inactive); in [2], 95.5% (inactive); in assay [3] it was 92.5% (inactive); in [4] (setting [14]) it was 89.2%; in assay [4] (setting [15]) it was 92.5%; in assay [10], 88.3% (inactive). The viability in [13] is 85.1% (inactive). For the same compound, in [4] (H69AR cells + 2 uM doxorubicin), the differential viability (reversal) was 3.25% (inactive). The inhibition in assay [5] is -8.13% (inactive); in assay [6], -0.18% (inactive); in assay [11], 1.06% (inactive). The figures for the growth inhibition in assay [7] and in assay [8] were -9.73% (inactive) and -6.28% (inactive), respectively. Further, in assay [9], the viability increase is -1.63% (inactive). For the same compound, the RAM network inhibition in assay [12] is 1.07% (inactive).

Consider `COC(=O)c1cc(-c2ccccc2)sc1NC(=O)c1cc(C)on1`, for which the viability in [1] is 121% (inactive); in assay [2] it was 96.6% (inactive); in [3], 95.9% (inactive); in assay [4] (setting [14]), 90.8%; in [4] (setting [15]), 95.9%; in assay [10] it was 93.7% (inactive). The viability in assay [13] was 84.2% (inactive). The differential viability (reversal) in [4] (H69AR cells + 2 uM doxorubicin) is 5.14% (inactive). In addition, the inhibition in assay [5] is -4.38% (inactive); in assay [6], -6.45% (inactive); in assay [11], 1.4% (inactive). In addition, the values for the growth inhibition in assay [7] and in assay [8] were -0.31% (inactive) and -11.1% (inactive), respectively. Further, the viability increase in [9] is -2.24% (inactive). For the same compound, in assay [12], the RAM network inhibition was 2.94% (inactive).

With `Cc1cc(NC(=O)CS(=O)(=O)c2cn(Cc3ccccc3Cl)c3ccccc23)no1`, the viability is 92% (inactive) in assay [1]; 79.2% (inactive) in [2]; 92.1% (inactive) in assay [3]; 81% in [4] (setting [14]); 92.1% in [4] (setting [15]); 47.8% (inactive) in assay [13]. The differential viability (reversal) in assay [4] (H69AR cells + 2 uM doxorubicin) is 11.1% (inactive). Besides, the inhibition was -5.2% (inactive) in [5], 5.82% (inactive) in assay [6] and 2.17% (inactive) in assay [11]. Besides, the growth inhibition in [7] was -4.35% (inactive); in [8] it was -0.555% (inactive). Also, the viability increase in assay [9] was -2.24% (inactive). Moreover, in assay [12], the RAM network inhibition is 3.11% (inactive).

`Cn1c(CSc2nc3ccccc3s2)nnc1SCC(=O)NCCN1CCOCC1`: the viability in assay [1] is 75% (inactive); in assay [2], 97.6% (inactive); in assay [3], 98.5% (inactive); in assay [4] (setting [14]), 102%; in assay [4] (setting [15]), 98.5%; in [10] it was 92.9% (inactive). The viability in assay [13] was 86.7% (inactive). Moreover, in assay [4] (H69AR cells + 2 uM doxorubicin), the differential viability (reversal) is -3.51% (inactive). The values for the inhibition in [5], in assay [6] and in assay [11] were 2.67% (inactive), 10% (inactive) and 0.27% (inactive), respectively. The values for the growth inhibition in assay [7] and in [8] were 7.95% (inactive) and 32.4% (inactive), respectively. The viability increase in assay [9] was -3.43% (inactive). Besides, the RAM network inhibition in [12] is 3.17% (inactive).

Consider `O=C(CCC(=O)OCC(=O)c1ccccc1)NC1CCCCC1`, for which the viability in assay [1] is 68% (inactive); in [2], 108% (inactive); in [3], 101% (inactive); in assay [4] (setting [14]), 86.1%; in [4] (setting [15]), 101%; in assay [10], 93.6% (inactive). Moreover, the viability in [13] is 95.6% (inactive). For the same compound, the differential viability (reversal) in [4] (H69AR cells + 2 uM doxorubicin) is 14.9% (inactive). Also, the inhibition was -7.33% (inactive) in [5], -5.82% (inactive) in assay [6] and -0.295% (inactive) in assay [11]. Also, the results for the growth inhibition in assay [7] and in assay [8] were -6.58% (inactive) and -5.45% (inactive), respectively. Further, the viability increase in [9] was -0.49% (inactive). Besides, the RAM network inhibition in assay [12] is 5.37% (inactive).
